# According to the supplement of paper PMC10849652:
# Of roughly 7,900 targets only a part is listed; those with a hit were picked by preference. About 0.6% of all pairs of compound and target were hits. Unmarked numbers belong to inactive results.
# Legend:
# Experiment in all cases: log2 fold change, soluble protein after heating vs DMSO (PISA); higher = thermal stabilisation; K562 cells, 10 uM, 30 min; active = over 0.2 and 3.5 SD of the protein, either way, in both replicates (recomputed)
# [1] = compound: CC[C@@H]1C(=O)N(C)c2cnc(Nc3ccc(C(=O)NC4CCN(C)CC4)cc3OC)nc2N1C1CCCC1
# How it was run: (§1)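 K562 cells at 2×10^6 cells/mL were treated for 30 min with 10 μM compound, and aliquots were heated for 3 min over 48°C-58°C before pooling. Extraction used PBS with 0.5% NP-40 at 4°C, and soluble protein was the supernatant after 21,000xg for 90 min, measured by TMTpro 16plex LC-MS/MS with channel sums equalised. Thermal stability values, relative to control samples and from duplicates, are log2 fold changes.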
# volasertib = compound: CC[C@@H]1C(=O)N(C)c2cnc(Nc3ccc(C(=O)N[C@H]4CC[C@H](N5CCN(CC6CC6)CC5)CC4)cc3OC)nc2N1C(C)C [volasertib]
# How it was run: as §1
# [2] = compound: CC[C@H](C)N1C=C(C2=C(C=C(C=C21)C3=CN=C(C=C3)N4CCNCC4)C(=O)NCC5=C(C=C(NC5=O)C)C)C
# How it was run: as §1
# epoxomicin = compound: CC[C@H](C)[C@@H](C(=O)N[C@@H]([C@@H](C)O)C(=O)N[C@@H](CC(C)C)C(=O)[C@]1(CO1)C)NC(=O)[C@H]([C@@H](C)CC)N(C)C(=O)C [epoxomicin]
# How it was run: as §1
# [3] = compound: CCn1c(C(=O)N(C2CC2)C2CC2)cc2c3c(ncn3C)c(Nc3cc(C)n(C)n3)nc21
# How it was run: as §1
# [4] = compound: CCn1cc(-c2ccnc3[nH]c(-c4cccc(CN(C)C)c4)cc23)c(-c2ccc(NC(=O)N(C)C)cc2)n1
# How it was run: as §1
# [5] = compound: CN(C)CC(=O)Nc1ccc2[nH]c(=O)c3ccccc3c2c1
# How it was run: as §1
# rosiglitazone = compound: CN(CCOC1=CC=C(C=C1)C[C@H]2C(=O)NC(=O)S2)C3=CC=CC=N3 (racemic) [rosiglitazone]
# How it was run: as §1
# [6] = compound: CN1C2=C(C3=C1C(=O)N(N=C3)CC4=CC(=CC=C4)N)SC(=C2)S(=O)C
# How it was run: as §1
# [7] = compound: CN1CCC(CNc2ccc3ncc(-c4cccc(OC(F)(F)F)c4)n3n2)CC1
# How it was run: as §1
# saracatinib = compound: CN1CCN(CCOc2cc(OC3CCOCC3)c3c(Nc4c(Cl)ccc5c4OCO5)ncnc3c2)CC1 [saracatinib]
# How it was run: as §1
# sotrastaurin = compound: CN1CCN(c2nc(C3=C(c4c[nH]c5ccccc45)C(=O)NC3=O)c3ccccc3n2)CC1 [sotrastaurin]
# How it was run: as §1
# alvocidib = compound: CN1CC[C@H](c2c(O)cc(O)c3c(=O)cc(-c4ccccc4Cl)oc23)[C@H](O)C1 [alvocidib]
# How it was run: as §1
# Tubastatin A = compound: CN1CCc2c(c3ccccc3n2Cc2ccc(C(=O)NO)cc2)C1 [Tubastatin A]
# How it was run: as §1
# [8] = compound: CNC(=O)C1=CC=CC=C1NC2=NC(=NC=C2Cl)NC3=C(C=C(C=C3)N4CCOCC4)OC
# How it was run: as §1
# defactinib = compound: CNC(=O)c1ccc(Nc2ncc(C(F)(F)F)c(NCc3nccnc3N(C)S(C)(=O)=O)n2)cc1 [defactinib]
# How it was run: as §1
# rucaparib = compound: CNCc1ccc(-c2[nH]c3cc(F)cc4c3c2CCNC4=O)cc1 [rucaparib]
# How it was run: as §1
# [9] = compound: CNc1nc(-c2ccc3c(N)n[nH]c3c2)cc(N2C[C@@H](C(=O)NC3CCCCC3)CC[C@H]2C)n1
# How it was run: as §1
# encorafenib = compound: COC(=O)N[C@@H](C)CNc1nccc(-c2cn(C(C)C)nc2-c2cc(Cl)cc(NS(C)(=O)=O)c2F)n1 [encorafenib]
# How it was run: as §1
# [10] = compound: COC(=O)[C@H](CCSC)NC(=O)C1=C(C=C(C=C1)NC[C@H](CS)N)C2=CC=CC=C2
# How it was run: as §1
# Sequence of UniProt Q9BTE6 (Q9BTE6 whole entry, looked up): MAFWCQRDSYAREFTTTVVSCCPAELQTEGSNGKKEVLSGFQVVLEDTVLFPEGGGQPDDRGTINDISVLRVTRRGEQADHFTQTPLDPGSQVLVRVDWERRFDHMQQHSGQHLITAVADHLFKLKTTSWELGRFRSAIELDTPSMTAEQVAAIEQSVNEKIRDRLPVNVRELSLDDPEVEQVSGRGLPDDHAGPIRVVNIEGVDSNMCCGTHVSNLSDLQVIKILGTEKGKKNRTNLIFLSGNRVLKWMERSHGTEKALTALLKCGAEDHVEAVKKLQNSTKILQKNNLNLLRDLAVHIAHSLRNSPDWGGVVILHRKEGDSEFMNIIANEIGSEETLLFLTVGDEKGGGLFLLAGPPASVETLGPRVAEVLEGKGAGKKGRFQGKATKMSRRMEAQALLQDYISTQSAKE
# Sequence of UniProt Q99798 (Q99798 whole entry, looked up): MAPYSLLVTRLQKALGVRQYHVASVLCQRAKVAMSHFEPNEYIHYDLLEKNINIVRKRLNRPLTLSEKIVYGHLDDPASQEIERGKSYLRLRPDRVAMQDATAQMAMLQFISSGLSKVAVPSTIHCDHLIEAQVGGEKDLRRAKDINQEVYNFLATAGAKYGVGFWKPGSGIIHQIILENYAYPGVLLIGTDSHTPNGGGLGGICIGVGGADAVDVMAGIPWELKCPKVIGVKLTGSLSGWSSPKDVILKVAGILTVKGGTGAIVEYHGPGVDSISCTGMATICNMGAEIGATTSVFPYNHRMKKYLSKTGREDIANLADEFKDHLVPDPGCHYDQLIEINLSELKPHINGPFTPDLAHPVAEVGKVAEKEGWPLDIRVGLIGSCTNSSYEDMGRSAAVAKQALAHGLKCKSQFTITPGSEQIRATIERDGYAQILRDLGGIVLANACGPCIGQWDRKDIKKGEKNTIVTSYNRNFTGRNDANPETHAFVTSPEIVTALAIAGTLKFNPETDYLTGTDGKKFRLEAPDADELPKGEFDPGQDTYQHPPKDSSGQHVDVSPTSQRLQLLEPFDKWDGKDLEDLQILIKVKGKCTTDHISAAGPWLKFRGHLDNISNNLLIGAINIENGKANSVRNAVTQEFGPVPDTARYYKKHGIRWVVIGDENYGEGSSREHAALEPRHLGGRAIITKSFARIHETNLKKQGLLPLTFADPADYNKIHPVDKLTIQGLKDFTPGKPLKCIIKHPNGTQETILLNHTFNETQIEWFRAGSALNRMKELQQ
# Sequence of UniProt P31751 (P31751 whole entry, looked up): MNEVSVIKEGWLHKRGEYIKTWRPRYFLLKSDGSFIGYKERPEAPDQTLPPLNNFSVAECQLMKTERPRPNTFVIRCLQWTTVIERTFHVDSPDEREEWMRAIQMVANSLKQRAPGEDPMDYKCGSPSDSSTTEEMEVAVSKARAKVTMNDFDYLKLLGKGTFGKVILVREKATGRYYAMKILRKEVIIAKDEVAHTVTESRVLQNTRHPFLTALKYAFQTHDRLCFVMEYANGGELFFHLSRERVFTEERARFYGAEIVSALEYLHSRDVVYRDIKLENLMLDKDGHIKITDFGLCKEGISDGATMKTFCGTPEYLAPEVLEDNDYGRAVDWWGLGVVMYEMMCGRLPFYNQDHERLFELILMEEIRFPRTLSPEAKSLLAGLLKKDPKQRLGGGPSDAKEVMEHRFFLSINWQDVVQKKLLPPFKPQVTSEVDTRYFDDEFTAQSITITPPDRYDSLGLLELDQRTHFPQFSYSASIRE
# Sequence of UniProt Q9Y6D6 (Q9Y6D6 whole entry, looked up): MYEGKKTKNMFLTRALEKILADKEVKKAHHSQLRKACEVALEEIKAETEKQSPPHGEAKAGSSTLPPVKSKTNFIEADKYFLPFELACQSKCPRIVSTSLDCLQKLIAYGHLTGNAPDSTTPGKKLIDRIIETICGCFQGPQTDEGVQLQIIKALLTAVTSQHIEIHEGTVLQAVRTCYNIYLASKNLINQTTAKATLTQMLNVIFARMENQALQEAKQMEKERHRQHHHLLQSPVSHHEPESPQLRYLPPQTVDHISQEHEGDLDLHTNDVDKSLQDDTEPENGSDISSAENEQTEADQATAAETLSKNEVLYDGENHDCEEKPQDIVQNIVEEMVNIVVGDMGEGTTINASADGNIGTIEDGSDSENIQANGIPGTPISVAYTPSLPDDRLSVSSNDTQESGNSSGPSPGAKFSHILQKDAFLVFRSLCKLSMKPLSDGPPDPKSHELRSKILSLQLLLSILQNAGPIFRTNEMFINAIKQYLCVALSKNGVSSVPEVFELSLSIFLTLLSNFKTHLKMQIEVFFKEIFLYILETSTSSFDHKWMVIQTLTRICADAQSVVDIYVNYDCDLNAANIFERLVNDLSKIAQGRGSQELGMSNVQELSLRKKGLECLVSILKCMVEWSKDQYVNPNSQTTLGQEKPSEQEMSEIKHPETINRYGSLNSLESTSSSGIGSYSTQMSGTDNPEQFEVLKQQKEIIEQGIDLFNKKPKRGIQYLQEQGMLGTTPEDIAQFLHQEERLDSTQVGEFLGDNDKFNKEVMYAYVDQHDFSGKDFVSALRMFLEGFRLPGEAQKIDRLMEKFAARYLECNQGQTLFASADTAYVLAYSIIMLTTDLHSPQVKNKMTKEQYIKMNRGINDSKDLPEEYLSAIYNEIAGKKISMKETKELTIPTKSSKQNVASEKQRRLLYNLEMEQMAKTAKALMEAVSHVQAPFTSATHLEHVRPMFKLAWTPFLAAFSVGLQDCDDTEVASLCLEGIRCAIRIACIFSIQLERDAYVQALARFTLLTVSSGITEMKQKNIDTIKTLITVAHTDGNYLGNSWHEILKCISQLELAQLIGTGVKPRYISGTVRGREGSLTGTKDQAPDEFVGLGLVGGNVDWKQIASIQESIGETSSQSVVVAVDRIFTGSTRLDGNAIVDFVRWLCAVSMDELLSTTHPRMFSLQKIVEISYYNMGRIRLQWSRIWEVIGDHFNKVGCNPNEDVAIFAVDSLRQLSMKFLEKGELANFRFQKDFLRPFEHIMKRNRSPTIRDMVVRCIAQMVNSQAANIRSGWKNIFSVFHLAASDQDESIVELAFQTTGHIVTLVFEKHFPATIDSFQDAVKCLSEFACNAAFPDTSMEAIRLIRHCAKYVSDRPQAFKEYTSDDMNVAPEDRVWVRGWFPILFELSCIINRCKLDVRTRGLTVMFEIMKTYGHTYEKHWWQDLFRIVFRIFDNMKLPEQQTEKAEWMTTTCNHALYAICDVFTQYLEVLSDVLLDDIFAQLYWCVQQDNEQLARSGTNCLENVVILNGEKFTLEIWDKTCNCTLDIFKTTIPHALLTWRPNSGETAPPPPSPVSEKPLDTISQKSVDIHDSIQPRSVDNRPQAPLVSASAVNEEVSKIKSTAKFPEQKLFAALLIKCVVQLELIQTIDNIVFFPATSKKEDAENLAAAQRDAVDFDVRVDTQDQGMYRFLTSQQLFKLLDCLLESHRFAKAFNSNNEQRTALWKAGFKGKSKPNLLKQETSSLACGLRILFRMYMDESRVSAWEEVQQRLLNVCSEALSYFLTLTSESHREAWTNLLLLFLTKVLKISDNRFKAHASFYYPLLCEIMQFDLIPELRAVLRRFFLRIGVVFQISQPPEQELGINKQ
# Sequence of UniProt Q02252 (Q02252 whole entry, looked up): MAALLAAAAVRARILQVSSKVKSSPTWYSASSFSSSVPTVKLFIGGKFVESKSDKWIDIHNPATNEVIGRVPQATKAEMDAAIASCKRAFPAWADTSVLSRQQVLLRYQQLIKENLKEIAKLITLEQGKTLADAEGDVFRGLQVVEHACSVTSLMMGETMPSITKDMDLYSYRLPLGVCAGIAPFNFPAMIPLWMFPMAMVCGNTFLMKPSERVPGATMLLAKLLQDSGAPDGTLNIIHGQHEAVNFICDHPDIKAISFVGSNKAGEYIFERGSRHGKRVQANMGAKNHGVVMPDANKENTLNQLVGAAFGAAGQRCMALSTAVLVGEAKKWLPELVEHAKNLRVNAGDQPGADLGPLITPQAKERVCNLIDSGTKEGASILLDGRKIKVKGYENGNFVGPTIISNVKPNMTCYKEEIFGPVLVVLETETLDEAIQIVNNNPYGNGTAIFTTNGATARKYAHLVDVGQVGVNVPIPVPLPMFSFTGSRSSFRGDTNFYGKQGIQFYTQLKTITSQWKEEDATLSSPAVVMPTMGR
# Sequence of UniProt Q06481 (Q06481 whole entry, looked up): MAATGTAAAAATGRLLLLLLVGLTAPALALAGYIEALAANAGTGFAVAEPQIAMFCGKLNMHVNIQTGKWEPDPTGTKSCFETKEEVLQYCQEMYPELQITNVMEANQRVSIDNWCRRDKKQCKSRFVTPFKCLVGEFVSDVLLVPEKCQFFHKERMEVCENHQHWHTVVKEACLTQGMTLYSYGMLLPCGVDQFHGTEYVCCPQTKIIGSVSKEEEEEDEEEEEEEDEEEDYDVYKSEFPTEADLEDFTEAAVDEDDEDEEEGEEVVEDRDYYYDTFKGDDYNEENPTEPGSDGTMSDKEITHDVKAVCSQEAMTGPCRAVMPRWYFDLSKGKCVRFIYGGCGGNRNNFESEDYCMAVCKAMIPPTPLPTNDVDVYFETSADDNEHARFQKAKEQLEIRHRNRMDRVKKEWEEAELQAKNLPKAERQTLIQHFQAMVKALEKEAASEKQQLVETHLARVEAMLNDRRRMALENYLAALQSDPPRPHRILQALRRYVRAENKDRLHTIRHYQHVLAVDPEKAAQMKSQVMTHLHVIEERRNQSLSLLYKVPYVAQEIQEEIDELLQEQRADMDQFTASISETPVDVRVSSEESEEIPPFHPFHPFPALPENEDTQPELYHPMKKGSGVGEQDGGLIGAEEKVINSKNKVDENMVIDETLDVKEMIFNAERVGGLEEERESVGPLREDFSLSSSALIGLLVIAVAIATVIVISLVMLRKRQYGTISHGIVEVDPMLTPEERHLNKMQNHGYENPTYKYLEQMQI
# Sequence of UniProt P55957 (P55957 whole entry, looked up): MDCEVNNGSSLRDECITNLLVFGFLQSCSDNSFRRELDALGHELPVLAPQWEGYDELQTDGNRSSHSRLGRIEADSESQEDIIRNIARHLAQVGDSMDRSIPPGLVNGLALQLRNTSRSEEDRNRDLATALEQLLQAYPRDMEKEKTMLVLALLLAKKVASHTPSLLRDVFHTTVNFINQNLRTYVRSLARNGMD
Target,log2 fold change [1],log2 fold change (volasertib),log2 fold change [2],log2 fold change (epoxomicin),log2 fold change [3],log2 fold change [4],log2 fold change [5],log2 fold change (rosiglitazone),log2 fold change [6],log2 fold change [7],log2 fold change (saracatinib),log2 fold change (sotrastaurin),log2 fold change (alvocidib),log2 fold change (Tubastatin A),log2 fold change [8],log2 fold change (defactinib),log2 fold change (rucaparib),log2 fold change [9],log2 fold change (encorafenib),log2 fold change [10]
APLP2 (UniProt Q06481),0.076,-0.04,-0.092,0.017,0.089,0.006,-0.106,-0.026,-0.004,0.179,0.072,0.094,0.011,0.014,0.009,-0.055,-0.082,-0.051,0.02,0.051
ALDH6A1 (UniProt Q02252),0.06,-0.011,-0.059,0,0.028,-0.06,-0.033,0.093,-0.068,-0.004,0.031,0.144,-0.098,0.03,0.021,-0.021,0.021,-0.045,0.024,-0.008
BID isoform 2 (UniProt P55957),0.013,-0.196,-0.022,-0.036,-0.022,0.045,0.042,0.001,-0.068,-0.048,0.008,0.04,-0.018,0.076,-0.053,-0.031,0.033,-0.017,-0.011,-0.032
ALG5 (UniProt Q9Y673),-0.028,-0.026,0.017,0.043,-0.036,-0.069,0.035,0.078,-0.088,0.017,-0.011,-0.071,-0.088,0.005,0.016,-0.055,-0.113,0.008,-0.025,-0.036
ACO2 (UniProt Q99798),0.043,0.037,0.022,0.046,-0.011,-0.115,0.055,-0.023,-0.118,-0.344 (active),0.005,-0.017,-0.107,-0.021,0.016,-0.083,-0.034,0.021,0.027,-0.037
AP2A2 isoform 2 (UniProt O94973),0.026,-0.021,0,0.048,0.01,-0.012,0,0.012,0.008,0.089,0.006,-0.028,0.052,0.022,0.022,-0.006,0.077,-0.053,-0.002,-0.008
ARFGEF1 (UniProt Q9Y6D6),-0.022,-0.248,0.01,0.033,-0.007,0.011,-0.005,0.045,-0.037,-0.046,0.037,0.039,-0.055,0.013,0.094,0.007,0.011,0.059,0.048,-0.038
AARSD1 isoform 3 (UniProt Q9BTE6),-0.081,-0.27 (active),0.019,0.083,0.009,-0.01,0.037,0.05,0.02,0.021,-0.009,-0.113,-0.016,-0.336 (active),0.081,-0.071,-0.077,-0.037,0.08,0.004
AIP (UniProt O00170),-0.115,-0.372 (active),0.054,0.172,-0.006,-0.051,0.057,0.053,-0.085,-0.047,0.009,-0.038,-0.079,0.034,0.028,-0.068,-0.015,-0.046,0.065,-0.025
ATP1A4 (UniProt Q13733),0.125,0.07,-0.025,0.081,-0.004,-0.056,-0.05,0.006,-0.057,0.26 (active),0.066,-0.088,0.015,-0.017,0.151,0.033,-0.076,-0.108,0.021,0.118
AURKA (UniProt O14965),0.017,0.134,-0.022,0.113,0.004,0.733 (active),0,-0.015,0.029,0.14,-0.019,-0.02,-0.03,0.011,0.974 (active),0.722 (active),0.073,0.201,0.033,0.071
AKT2 (UniProt P31751),-0.017,-0.253,0.128,0.079,-0.061,-0.175,-0.026,0.082,-0.038,-0.119,-0.012,-0.068,-0.005,0.01,0.042,-0.009,-0.058,-0.102,0.015,0.013
BMP2K (UniProt Q9NSY1),0.13,0.115,-0.02,-0.053,0.269,0.023,-0.058,-0.044,0.008,0.656 (active),0.071,0.023,0.088,0.015,0.183,0.179,0.064,-0.029,-0.069,-0.012
ARGLU1 (UniProt Q9NWB6),0.094,-0.004,0.033,-0.106,0.024,0.138,0.003,0.012,0.068,0,0.016,0.091,0.014,0.003,-0.365,-0.04,-0.026,-0.028,-0.006,0.077
B4GALNT1 (UniProt Q00973),-0.243,-0.097,-0.115,-0.059,0.078,0.01,0.143,0.025,-0.103,0.173,-0.143,-0.07,0.177,-0.057,-0.021,-0.182,0.017,0.025,0.144,-0.425
